Measurements taken from PubChem BioAssay AID1159580 (chemical genetic matrix, 2015).
“And” between values parts separate entries of the source, which are not always exact repeats. Equal values may be shown once. Screen size: about 5,500 compounds; about 2,000 (36%) were called active. Not shown: some 18% with an inconclusive outcome. No stated cut-off is given here; in the data, active means normalized growth mostly below about 0.91 (no sharp cut-off); inconclusive means no clear call, values can overlap the other calls; inactive means mostly above about 0.92. This is one part of the list.

Assay: chemical genetic growth profiling, strain panel (AID 1159580);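 further: tested at 20 µM; growth read once vehicle control cultures reached saturation at 30 °C; 1 = growth at the plate median or of vehicle wells; lower values mean less growth of the strain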
Conditions: S. cerevisiae deletion strains, growth OD

Measured: normalized growth

Nc1ccc(C(=O)NCC(=O)O)cc1
inactive: locus YAL021C, strain ccr4, active compounds read low 1.02 | locus YAL026C, strain drs2, active compounds read low 1.02 | locus YAL030W, strain snc1, active compounds read low 0.998 | locus YBL061C, strain skt5, active compounds read low 1.01 | locus YBR009C, strain hhf1, active compounds read low 1.01 | locus YBR021W, strain FUR4, active compounds read low 1.01 | locus YBR023C, strain chs3, active compounds read low 1.02 | locus YBR171W, strain sec66, active compounds read low 1.02 | locus YBR229C, strain ROT2, active compounds read low 1 | locus YBR231C, strain swc5, active compounds read low 1.01 | locus YBR279W, strain paf1, active compounds read low 1.01 | locus YCL011C, strain gbp2, active compounds read low 1.02 | locus YCL016C, strain dcc1, active compounds read low 1.02 | locus YCL029C, strain bik1, active compounds read low 1 | locus YCL069W, strain vba3, active compounds read low 1 | locus YCR088W, strain abp1, active compounds read low 1.01 | locus YDL005C, strain med2, active compounds read low 1.01 | locus YDL035C, strain GPR1, active compounds read low 1.01 | locus YDL040C, strain nat1, active compounds read low 1 | locus YDL074C, strain BRE1, active compounds read low 0.992 | locus YDL101C, strain DUN1, active compounds read low 1 | locus YDL134C, strain PPH21, active compounds read low 1.01 | locus YDL185W, strain tfp1, active compounds read low 1.01 | locus YDL192W, strain arf1, active compounds read low 1.01 | locus YDR001C, strain nth1, active compounds read low 1.01 | locus YDR069C, strain doa4, active compounds read low 1 | locus YDR101C, strain arx1, active compounds read low 0.993 | locus YDR137W, strain rgp1, active compounds read low 1.02 | locus YDR150W, strain NUM1, active compounds read low 1.01 | locus YDR159W, strain sac3, active compounds read low 0.979 | locus YDR162C, strain NBP2, active compounds read low 1.01 | locus YDR195W, strain ref2 0.999 | locus YDR297W, strain sur2, active compounds read low 1.02 | locus YDR318W, strain mcm21, active compounds read low 1.02 | locus YDR334W, strain swr1, active compounds read low 1.04 | locus YDR335W, strain msn5, active compounds read low 1.02 | locus YDR388W, active compounds read low 1 | locus YDR392W, strain spt3, active compounds read low 1.03 | locus YDR502C, strain sam2, active compounds read low 1.01 | locus YEL003W, strain gim4, active compounds read low 1.02 | locus YEL037C, strain rad23, active compounds read low 0.998 | locus YEL061C, strain CIN8 (second series), active compounds read low 1.01 | locus YEL061C, strain CIN8, active compounds read low 1 | locus YER015W, strain faa2, active compounds read low 0.996 | locus YER016W, strain bim1, active compounds read low 1.02 | locus YER110C, active compounds read low 1.02 | locus YER111C, strain swi4, active compounds read low 0.996 | locus YER155C, strain BEM2 (second series), active compounds read low 1.02 | locus YER155C, strain BEM2, active compounds read low 0.994 | locus YER167W, strain BCK2, active compounds read low 1.01 | locus YFR010W, strain ubp6, active compounds read low 0.999 | locus YGL078C, strain dbp3, active compounds read low 1.02 | locus YGL086W, strain mad1, active compounds read low 1.01 | locus YGL167C, strain pmr1, active compounds read low 1.02 | locus YGL173C, strain kem1, active compounds read low 1.01 | locus YGL227W, strain vid30, active compounds read low 1 | locus YGL240W, strain doc1, active compounds read low 0.993 | locus YGL248W, strain PDE1, active compounds read low 0.992 | locus YGL253W, strain hxk2, active compounds read low 1.02 | locus YGR135W, strain pre9, active compounds read low 1.04 | locus YGR229C, strain SMI1, active compounds read low 0.99 | locus YGR252W, strain gcn5, active compounds read low 1.01 | locus YHR013C, strain ard1, active compounds read low 1.03 | locus YHR027C, strain rpn1, active compounds read low 1.02 | locus YHR030C, strain SLT2, active compounds read low 1.01 and 0.968 | locus YHR079C, strain IRE1 (second series), active compounds read low 1.01 | locus YHR079C, strain IRE1, active compounds read low 0.971 | locus YHR094C, strain hxt1, active compounds read low 1.01 | locus YHR129C, strain ARP1, active compounds read low 1 | locus YHR142W, strain chs7, active compounds read low 1.02 | locus YHR200W, strain rpn10, active compounds read low 1.02 | locus YIL066C, strain RNR3, active compounds read low 1 | locus YIL073C, strain SPO22, active compounds read low 1.05 | locus YIL125W, strain kgd1, active compounds read low 1.01 | locus YIR030C, strain dcg1, active compounds read low 1 | locus YJL092W, strain hpr5, active compounds read low 1.02 | locus YJL095W, strain BCK1 (second series), active compounds read low 1.01 | locus YJL095W, strain BCK1, active compounds read low 0.985 and 0.967 | locus YJL115W, strain asf1, active compounds read low 1.02 | locus YJL129C, strain trk1, active compounds read low 1.02 | locus YJL134W, strain LCB3, active compounds read low 1 | locus YJL154C, strain vps35, active compounds read low 1 | locus YJL164C, strain tpk1, active compounds read low 1.01 | locus YJL166W, strain qcr8, active compounds read low 1.03 | locus YJL168C, strain set2, active compounds read low 1 | locus YJL187C, strain SWE1 (second series), active compounds read low 0.982 | locus YJR043C, strain POL32, active compounds read low 1.01 | locus YJR066W, strain TOR1, active compounds read low 0.928 | locus YJR075W, strain HOC1, active compounds read low 0.999
